PrP 5UTR inh: inhibition of PrP 5' UTR reporter expression | cell-based PrP 5' UTR mRNA reporter, plate reader | AID 488862 | inhibition, % (test concentration not listed) | actives 0.35% (n = 340,000); in the data active = inhibition above about 52%
Mtb FBA inh: inhibits M. tuberculosis FBA enzyme; purified M. tuberculosis FBA, fluorescence read-out; actives 2.3% (n = 360,000); inhibition, % at 1 µM; P9WQA3; in the data active = inhibition above about 27%
Target sequence (P9WQA3 whole entry, looked up): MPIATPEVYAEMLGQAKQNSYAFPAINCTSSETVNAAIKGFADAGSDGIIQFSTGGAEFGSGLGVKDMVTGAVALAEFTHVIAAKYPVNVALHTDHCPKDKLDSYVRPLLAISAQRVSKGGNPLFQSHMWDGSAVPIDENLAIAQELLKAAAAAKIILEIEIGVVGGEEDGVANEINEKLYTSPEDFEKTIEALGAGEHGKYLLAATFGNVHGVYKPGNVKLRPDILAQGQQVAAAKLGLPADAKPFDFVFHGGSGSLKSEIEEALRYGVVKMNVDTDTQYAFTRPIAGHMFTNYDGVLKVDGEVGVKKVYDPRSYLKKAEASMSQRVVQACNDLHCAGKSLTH
GDH-TPI inh: inhibits GDH-TPI coupling enzymes, artifact for Mtb FBA screen. actives 1.2% (n = 360,000). inhibition, % at 4.8 µM. GDH-TPI coupled enzyme counterscreen, NADH absorbance; in the data active = inhibition above about 30%
BJeLR lethal: BJeLR cell viability loss; BJeLR (HRASV12) viability, CellTiter-Glo ATP luminescence, 48 h; actives 0.17% (n = 300,000); inhibition, % (concentration not given with the values); in the data active = inhibition above about 50%
PfHsp40 rescue: restores yeast growth despite PfHsp40 toxicity. S. cerevisiae expressing PfHsp40, growth rescue, ATP luminescence. growth rescue, % at 12.5 µM. actives 0.68% (n = 340,000). AID 504582; in the data active = growth rescue above about 28%, passing the limit was not always enough;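 note: yeast W303a lacking pdr1 and pdr3 grown in galactose medium; growth measured after three days at 30 °C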
PrPC surface inh: inhibitors of human cell surface prion protein PrPC. P04156. TR-FRET read-out. AID 720596. inhibition, % at 13.8 µM. actives 0.43% (n = 370,000); in the data active = inhibition above about 24%
A number is an active result; . = inactive; ? = inconclusive; / = not tested or not shown; + = active, no number. In the library only some 4.5% were active in any assay of this set; here they are far more common.

SMILES | PrP 5UTR inh | Mtb FBA inh | GDH-TPI inh | BJeLR lethal | PfHsp40 rescue | PrPC surface inh
CNc1nc(N)c([N+](=O)[O-])c(Nc2ccccc2OC)n1 | . | . | 31.9 | . | . | .
COCCCN1C(=O)[C@H](CC(=O)NCc2ccc(OC)c(OC)c2)[C@]2(C(=O)OC)CCCCC=C12 | / | / | / | / | / | .
Cc1nnc(N2CCCC(C(=O)NCc3ccccc3F)C2)c2nn(-c3ccccc3)c(C)c12 (centres undefined) | . | . | . | . | . | .
CN(CC(=O)Nc1ccccc1Cl)C(=O)CSc1nnc(-c2ccco2)n1C | . | . | . | / | . | .
COc1ccc(C(=O)N[C@@H]2CC[C@@]34CCCN3C(=O)CCC[C@H]4[C@H]2C)cc1 | / | / | / | / | / | .
Nc1c2c(nc3ccccc13)N(c1ccccc1)CC2 | . | . | . | . | . | .
CC1(C)Cc2cccc(OCC(=O)N3CCN(c4cccc(C(F)(F)F)c4)CC3)c2O1 | . | . | . | . | 41.0 | .
Clc1ccc(C2=NN(c3ccccc3)C(c3ccco3)C2)cc1 (centres undefined) | . | 161 | . | . | . | .
COCc1cc(C)nc(N/N=C/c2ccc(-c3ccc(C(=O)O)c(Cl)c3)o2)c1C#N | / | / | / | . | / | /
CC(C)n1c(=NC(=O)c2ccco2)c(C#N)cc2c(=O)n3ccccc3cc21 | . | + | . | . | . | .
C=CCN(C(=O)[C@@H](C1CC1)[C@@H](O)c1ccc2ccccc2c1)c1ccccc1 | / | / | / | / | / | .
O=[N+]([O-])c1ccc(N2CCOCC2)c2cccnc12 | . | . | . | . | . | .
COC(=O)C1=C(C)NC(C)=C(C(=O)OCC(C)C)C1c1ccccc1[N+](=O)[O-] (centres undefined) | . | . | . | . | 289.0 | .
O=C(c1cccs1)c1no[n+]([O-])c1C(=O)c1cccs1 | . | . | . | 71 | ? | /
CC1CC(=Cc2ccc(N)cc2)C(=O)O1 (centres undefined) | . | . | 35 | / | . | .
COc1cc2c3nnc(-c4ccc(F)cc4)c-3cn(Cc3cccc(C)c3)c2cc1OC | . | . | . | . | . | .
O=C1NC(=S)N/C1=C/c1cccc([N+](=O)[O-])c1 | . | . | . | . | 60.5 | .
CCCCn1nc2cc(C(=O)NCc3ccccc3OC)ccc2c1OCC | . | . | . | . | ? | .
COc1ccc(NS(=O)(=O)c2cccc(NC(=O)c3ccc(Cl)nc3)c2)cc1 | . | . | . | . | . | .
Cc1nc(-c2cnn(-c3ccccc3)c2)c2cc(C)oc2n1 | . | 118.7 | . | . | . | .
O=S(=O)(N/N=C/c1ccc(N2CCOCC2)cc1)c1ccc(Br)cc1 | / | . | 36 | . | . | .
Cc1nnc(NC(=O)c2ccc(N3CCCC3=O)cc2)s1 | . | . | . | / | . | .
CCN(c1ccccc1)S(=O)(=O)c1ccc(C(=O)Nc2nnc(CSC)o2)cc1 | . | . | . | . | 40 | .
Cc1ccc(-c2cc(-c3nnc(SCC(=O)N4CCOCC4)n3N)[nH]n2)cc1 | / | / | / | / | / | .
CCCCn1c(NC(=O)c2ccccc2)nc2ccccc21 | . | . | . | . | 97 | .
SMILES | PrP 5UTR inh | Mtb FBA inh | GDH-TPI inh | BJeLR lethal | PfHsp40 rescue | PrPC surface inh
CCCCCCNC(=O)C1CSCCS(=O)(=O)N1Cc1ccc(OC)cc1 (centres undefined) | / | / | / | / | / | .
O=C(N/N=C/C=C\c1ccco1)c1cccnc1 | . | . | 32.7 | . | . | .
COc1cc(Cn2c3ccc(NC(=O)CCc4cccnc4)cc3c(=O)n2C)ccc1F | / | 177.4 | . | / | / | .
Cc1ccc(S(=O)(=O)Nc2ccc(Cl)cn2)cc1 | . | . | . | . | . | .
CC(=O)c1cccc(N=c2scc(-c3ccc(S(=O)(=O)N4CCOCC4)cc3)n2CCO)c1 | . | . | . | . | . | 24
COC(=O)c1cc(-c2ccc(C(C)(C)C)cc2)c(=O)n2c1CCC2 | / | / | / | / | / | .
CCOC(=O)c1ccc(NC2=CC(=O)CC(c3ccco3)C2)cc1 (centres undefined) | . | . | 60 | . | . | .
COc1ccc(C(=O)/C=C(\Nc2ccc(Br)c(C)c2)c2ccc(OC)cc2OC)c(OC)c1 | / | / | / | / | / | .
COCc1cc(=O)n2[nH]cc(-c3ccccc3)c2n1 | . | 133 | . | . | . | .
COc1c2ccoc2nc2c(OC)c(OC[C@@H](O)C(C)(C)O)ccc12 | . | 145.9 | . | / | . | .
CCOCCCn1c(=NC(C)=O)c(C#N)cc2c(=O)n3cccc(C)c3nc21 | . | + | . | . | . | .
CC(=O)Nc1ccc(S(=O)(=O)Nc2ccc(S(=O)(=O)Nc3nccs3)cc2)cc1 | . | . | . | . | . | .
CCC1(c2ccc(Cl)cc2)NC(=S)N(c2ccccc2)N1 (centres undefined) | . | . | . | . | . | .
Cc1onc(-c2ccccc2)c1C(=O)NC(=S)NNC(=O)c1ccccc1O | . | . | . | . | ? | .
COc1cc2c(cc1OC)-c1cc(N3CCc4ccccc43)nc(=O)n1CC2 | . | . | 43 | . | . | .
CNC(=O)c1sc(-c2ccccc2)nc1C | . | . | . | . | 93 | .
C=CCN1C(=O)[C@@H](CC(=O)NCC23CC4CC(CC(C4)C2)C3)[C@]2(C(=O)OCC)CCCCC/C=C/12 | / | / | / | / | / | .
COc1cc2c(cc1OC)C(c1cc(Br)ccc1F)N(C(=O)CCl)CC2 (centres undefined) | . | . | . | 58 | . | .
CCOCCCn1c(=NC(=O)c2ccco2)c(C(=O)OCC)cc2c(=O)n3cccc(C)c3nc21 | . | + | . | . | . | .
Cc1c(NC(=S)N/N=C/C=C/c2ccc([N+](=O)[O-])cc2)c(=O)n(-c2ccccc2)n1C | . | . | 32 | . | . | .
COc1ccc(-c2cc(=O)oc3cc(OCC(=O)N4C[C@H]5C[C@@H](C4)c4cccc(=O)n4C5)ccc23)cc1 | . | . | . | . | . | .
CCOc1ccc(C(=O)NCC(c2ccco2)N2CCOCC2)cc1 (centres undefined) | . | . | . | . | . | .
Cc1ccc(S(=O)(=O)N2CCCC(C(=O)N3CCN(c4ccccc4)CC3)C2)cc1 (centres undefined) | . | . | . | . | 74 | .
O=C(NC1CCCCN(Cc2cccc(Cl)c2)C1=O)c1ccccn1 (centres undefined) | / | / | / | / | / | .
N#Cc1ccc(CSc2nc3sc4c(c3c(=O)n2-c2ccc(Br)cc2)CCCC4)cc1 | / | / | / | / | / | .
Cc1cccc(N(CC(=O)N/N=C/c2cc([N+](=O)[O-])ccc2Cl)S(C)(=O)=O)c1C | . | 34.0 | . | . | . | /
COC(=O)C1CN(Cc2cn(CCOC(C)=O)nn2)CCS(=O)(=O)N1Cc1ccc(C)cc1 (centres undefined) | / | / | / | / | / | .
CC1(C)Cc2c(C#N)c(SCCO)nc(N3CCOCC3)c2CO1 | . | . | . | . | . | .
CCc1ccccc1OCC(=O)Nc1nc(-c2cccnc2)cs1 | . | . | . | . | 237 | .
COc1ccc(C2C(O)C(c3c[nH]c4ccccc34)=NN2C(=O)CCl)cc1 (centres undefined) | . | . | . | 100.3 | . | .

Compound activity (PubChem BioAssay)
